Screening data as filed in PubChem BioAssay.
TDP1 cell noCPT: qHTS for Inhibitors of human tyrosyl-DNA phosphodiesterase 1 (TDP1): qHTS in cells in absence of CPT; 420,000 tested, 15% active; DT40 Tdp1-/- hTDP1 cells, no CPT, ATP luminescence, 48 h; Potency, µM (top dose mostly 46.2 µM), without a hit: at the top dose activity change, negative = growth inhibition, hits mostly inhibitors; AID 686978, 2013; further: potency means the concentration at half of the fitted maximal effect; nearly all actives have a fitted effect of over 55% in size
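Chicken DT40 Tdp1-/- cells stably complemented with human TDP1 were seeded at 400 cells/well with DMSO in place of 20 nM camptothecin. After compound pinning, cells grew at least 48 hr at 37 °C; viability read by CellTiter-Glo luminescence.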
RORgamma inh: blocks mouse ROR gamma transcriptional activity; P51450; Drosophila S2 Gal4-RORgamma UAS-luciferase reporter, 20 h; Potency, µM (doses to about 53.6 µM), for inactives: top-dose activity change, negative = inhibition, usual class: inhibitors; 310,000 tested, 5.4% active; further: potency means the concentration at half of the fitted maximal effect; nearly all actives have a fitted effect of over 60% in size
Target sequence (P51450 whole entry, looked up, the tested form may be a part): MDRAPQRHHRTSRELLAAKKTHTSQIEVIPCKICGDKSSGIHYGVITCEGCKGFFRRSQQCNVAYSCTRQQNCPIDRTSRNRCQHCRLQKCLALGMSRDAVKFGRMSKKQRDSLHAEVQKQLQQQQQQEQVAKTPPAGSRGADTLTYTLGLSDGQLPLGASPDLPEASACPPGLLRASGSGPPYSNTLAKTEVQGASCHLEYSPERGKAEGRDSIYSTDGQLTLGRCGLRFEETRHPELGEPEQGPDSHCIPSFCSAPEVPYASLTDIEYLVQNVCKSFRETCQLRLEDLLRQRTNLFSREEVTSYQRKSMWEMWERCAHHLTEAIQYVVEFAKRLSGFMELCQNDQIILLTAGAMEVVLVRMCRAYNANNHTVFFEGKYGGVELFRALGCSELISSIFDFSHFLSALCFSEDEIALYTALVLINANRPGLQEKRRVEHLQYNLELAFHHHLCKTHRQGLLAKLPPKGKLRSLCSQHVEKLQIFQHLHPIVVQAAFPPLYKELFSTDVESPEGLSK
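Stably transfected Drosophila Schneider cells are the test system, with ROR gamma fused to Gal4 and luciferase under UAS control; luminescence is read after 20 hr of 700 uM copper sulfate induction at ambient temperature.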
TDP1 cell CPT: DT40-hTDP1 cell growth loss with CPT; 420,000 tested, 12% active; Potency, µM (highest dose often 46.2 µM), for inactives: top-dose activity change, negative = growth inhibition, hits mostly inhibitors; chicken DT40 Tdp1-/-;hTDP1 cells + 20 nM CPT, ATP luminescence, 48 h; further: potency means the concentration at half of the fitted maximal effect; nearly all actives have a fitted effect of over 55% in size
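Chicken DT40 Tdp1-/- cells complemented with human TDP1, 400 cells/well, exposed to compounds plus 20 nM camptothecin for at least 48 h at 37 C; viability read as ATP content by CellTiter-Glo luminescence.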
VP16 counter: inhibits Gal4-VP16 luciferase reporter, ROR gamma counter-screen; AID 2546; Potency, µM (series often up to 53.6 µM), for inactives: at the top dose activity, negative = inhibition, usual class: inhibitors; 310,000 tested, 3.5% active; Drosophila S2 Gal4-VP16 UAS-luciferase, luminescence, 20 h;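 further: Gal4-VP16 expression switched on by copper sulfate through the metallothionein promoter; potency means the concentration at half of the fitted maximal effect; nearly all actives have a fitted effect of over 50% in size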
IL1B secr inh: inhibitors of inflammasome signaling (IL-1 beta secretion) | activity change, % at 57.5 µM | 360,000 tested, 4.7% active | THP-1 LPS/ATP IL-1B secretion, AlphaLISA, 16 h; active compounds read low; in the data active means activity change below about -50%; inconclusive means mostly about -30% to -49%
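Secreted IL-1B measured by AlphaLISA bead assay after 16 h compound exposure of THP-1 cells; compounds (final up to 57.5 uM) added 1 h before LPS (250 ng/mL) and ATP (1.25 mM) stimulation; lower signal means less secretion.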
ELG1 DNA repair: blocks ELG1-dependent DNA repair in HEK293T cells; Potency, µM (titrated, usually from 46.1 µM), for the others: top-dose activity change, negative = inhibition, hits mostly inhibitors; 330,000 tested, 2.3% active; HEK293T ELG1-luciferase reporter, luminescence, 16 h; DNA damage induced by 5-fluorouridine; further: potency means the concentration at half of the fitted maximal effect; nearly all actives have a fitted effect of over 55% in size
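Cells (2,000 per well) received 5-fluorouridine plus test compound or DMSO and were incubated 16 hr at 37 °C, 5% CO2. Luciferase activity was read by luminescence 30 min after ONE-Glo addition; signal suppression marked inhibition of damage-induced ELG1 function.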
* marks the source's active call; other numbers are inactive results; ? = inconclusive; . = not tested or not shown; ! = not active in a repeat. Hits are enriched below; roughly 21% of the tested compounds scored in any of these assays. Unless noted, the call rests on the fitted dose curve; in most records, active means well fitted curve in the direction sought with a large enough effect; inconclusive means small, poorly fitted or top-dose-only effect, or another doubt; inactive means no such curve, though single readings can be large; an effect the other way counts as inactive or inconclusive. On the % scale 0 is the no-effect control and ±100 the full control effect.

SMILES	TDP1 cell noCPT	RORgamma inh	TDP1 cell CPT	VP16 counter	IL1B secr inh	ELG1 DNA repair
CCc1cc(C(=O)OC)c(NC(=O)CN2CCN(C(=O)c3ccco3)CC2)s1	?	7%	?	-54%	0	10µM*
COc1ccc(NC(=O)Nc2cccc3c2O[C@H](CN(C)S(=O)(=O)c2c(C)noc2C)[C@@H](C)CN([C@H](C)CO)C3=O)cc1	-25%	.	-1%	.	-4	?
CC1CCc2c(sc(NC(=O)CN3CCN(C(=O)c4ccco4)CC3)c2C#N)C1 (stereo not drawn)	26µM*	?	18µM*	2%	-8	16µM*
O=C(NCCN1CCC(n2c(=O)[nH]c3ccccc32)CC1)c1cccc2c1-c1ccccc1C2=O	21µM*	.	?	.	-95*	.
COC(=O)C1CCCN1S(=O)(=O)c1ccccc1NC(=O)c1cc(OC)c(OC)c(OC)c1 (stereo not drawn)	-30%	0%	15µM*	-5%	19	-20%
O=C(N/N=C1/C(=O)c2cccc3cccc1c23)c1ccc(Cl)cc1	4.6µM*	-21%	4.1µM*	?	0	?
COc1cc(-c2cc(NC=O)c3ncc(-c4ccc(C(C)=O)cc4)n3c2)ccc1O	8.2µM*	.	9.2µM*	.	14	.
CCCCOc1ccc(CN(C)c2ncnc(N)n2)cc1	?	?	?	27%	-4	-9%
CN1CCC(=O)N([C@H](CSc2ccccc2)c2ccccc2)CC1	18µM*!	19%	?	4%	4	28%
O=C1[C@H](Cc2ccccc2)NCCCC[C@@H](c2ccc(Cl)cc2)N1Cc1ccccc1	13µM*	.	18µM*	.	-53*	.
Cc1nc2ncnn2c(C)c1CCC(=O)NCc1ccc(Cl)cc1	0%	.	3%	.	.	.
CC1(C(=O)Nc2ccc3c(c2)OCCO3)CSCC(=O)N1C1CC1 (stereo not drawn)	2%	.	18%	.	0	.
Cc1ccc2ccccc2c1C(O)c1ncc(-c2cccc(F)c2)[nH]1 (stereo not drawn)	?	.	?	.	45	.
Cc1noc(C)c1CSc1nc2ccccc2n1C	-10%	-24%	?	10%	-25	?
CCCc1nc(SCC(=O)NNC(=O)C2CCCCC2)c2ccccc2n1	-11%	-22%	-1%	-4%	-5	-9%
CC1CCc2[nH]c3ccc(C(=O)N(C)CC(=O)Nc4ccccc4Cl)cc3c2C1 (stereo not drawn)	15µM*	.	?	.	-24	-18%
COc1ccccc1CNc1ncncc1-c1ccccc1CN(C)C	?	-12%	-8%	-3%	.	.
COc1ccc(C(=O)N/N=C(\C)c2ccc3c(c2)C2C=CCC2C(c2ccccc2)N3)cc1 (stereo not drawn)	15µM*	?	?	0%	-5	?
CC(C)CN=C(NS(=O)(=O)c1ccccc1)C(Cl)(Cl)Cl	5.8µM*	?	4.6µM*	?	-12	?
CN(C)c1ccc(N=Cc2ccncc2)cc1	5.6µM*	.	6.3µM*	.	.	.
Cc1ccc(CNc2nc(NCc3ccccc3)nc3ccsc23)c(C)c1	?	.	9.2µM*	.	-88*	.
CCn1ccnc1CN(C)Cc1nc(CCC(C)C)no1	-30%	?	-17%	7%	28	13%
Oc1ccc(Cl)cc1-c1cc(C(F)(F)C(F)F)nc(-c2ccccc2)n1	16µM*	-10%	29µM*	5%	14	-5%
CCC(C)(C)c1ccc(OCC(=O)Nc2ccncc2)cc1	-13%	?	?	?	-12	6%
CCn1c(CC(=O)Nc2ccccc2F)nnc1SCC(=O)Nc1nncs1	5%	19%	9%	?	10	-5%
SMILES	TDP1 cell noCPT	RORgamma inh	TDP1 cell CPT	VP16 counter	IL1B secr inh	ELG1 DNA repair
Cc1ccc(NC(=O)c2ccc(Cl)c(S(=O)(=O)N3CCCC3)c2)nc1	-16%	.	-6%	.	-15	-4%
CN1CCN(CCC(=O)N/N=C/c2cc([N+](=O)[O-])ccc2O)CC1	?	?	?	?	18	-8%
COc1ccc(CC(N)c2csc(Nc3cc(Oc4ccccc4)ncn3)n2)cc1 (stereo not drawn)	12µM*	.	16µM*	.	.	.
CC(C)(C)NC(=O)NC(=O)CN1C(=O)NC(c2ccccc2)(c2ccccc2)C1=O	26µM*	-20%	?	-1%	?	-6%
C[C@@H]1CCCCO[C@H](CN(C)Cc2ccc(C(=O)O)cc2)[C@@H](C)CN([C@H](C)CO)C(=O)c2cc(NC(=O)CCC(F)(F)F)ccc2O1	-28%	.	-12%	.	34	.
c1ccc2cc(CSCc3nc4ccccc4[nH]3)ccc2c1	?	?	-28%	11µM*	15	1%
O=C(CSc1ccc2nnc(-c3cccnc3)n2n1)Nc1ccccc1F	-23%	.	-23%	.	-9	.
CCOC(=O)C1(C)CCCN(C(=O)Cc2ccc3ccccc3c2)C1 (stereo not drawn)	9.2µM*	.	29µM*	.	43	.
COc1ccc(Oc2ncc3nc(-c4ccccc4)c(=O)n(C4CC4)c3n2)cc1	?	-8%	-1%	5%	.	.
CN(Cc1cccs1)C(=O)/C=C/c1ccccc1[N+](=O)[O-]	-28%	42%	-4%	2%	16	-4%
Cn1c(=O)c2cc(NC(=O)CCc3ccc(O)cc3)ccc2n1Cc1cccc(C(F)(F)F)c1	21µM*	.	?	.	0	.
CN(C)S(=O)(=O)c1ccc(NCC2COc3ccccc3O2)c([N+](=O)[O-])c1 (stereo not drawn)	23µM*	?	16µM*	-1%	-22	?
Cc1ccc(S(=O)(=O)Cn2nnnc2C(c2ccc(F)cc2)N2CCCCC2)cc1 (stereo not drawn)	23µM*	?	?	-6%	-1	-14%
CCC1CCCCN1S(=O)(=O)c1ccccc1 (stereo not drawn)	?	-13%	?	0%	17	3%
O=C(NC1CCCCC1)c1[nH]c(C(F)(F)F)nc1-c1ccccc1	-12%	.	?	.	22	.
Cc1cnc(C(=O)N2CCCC(C(=O)c3cccc(OC(C)C)c3)C2)cn1 (stereo not drawn)	-26%	?	?	3%	11	-5%
CN(C)C(=S)NC(=O)C12CC3(C)CC(C)(CC(C)(C3)C1)C2	1.3µM*	2.5µM*	-12%	-23%	22	-3%
COc1ccc(CNC(=O)Nc2ccc3c(c2)c(=O)n(C)n3Cc2cc(C)cc(C)c2)cc1	?	.	21µM*	.	12	.
